Data taken from PubChem BioAssay AID652251 (National Center for Advancing Translational Sciences (NCATS), 2013).
Active and inactive are the calls of the source.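 Rule for the calls: active = lowers cyclin D1 in cells by half at 5 µM or less; inconclusive = half-effect dose above 5 µM but under 10 µM; inactive = half-effect dose of 10 µM or more.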

Assay: qHTS for Inhibitors of Ubiquitin-specific Protease USP2a Using CHOP2 as the Reporter: Cyclin D1 Western Blot
Settings: HCT116 cyclin D1 western blot
Excerpt: Homeostasis of cellular proteins is maintained through a combination of synthesis and degradation. The pathway that accounts for the majority of protein degradation is the ubiquitin-proteasomal pathway. Ubiquitin (Ub) is highly conserved in all cells and the generation of a multi-Ub chain typically targets proteins for degradation by the proteasome. However, ubiquitination is highly reversible and dynamic. Deubiquitination, the reverse process, is catalyzed through the action of enzymes referred to as isopeptidases or deubiquitinating enzymes (DUBs). This group of enzymes is collectively responsible for maintaining adequate pools of free ubiquitin and regulating the ubiquitination status of cellular proteins. The class of DUBs referred to as the ubiquitin-specific proteases (USP) family functions endoproteolytically to cleave Ub chains from a wide range of protein substrates. USP2a deubiquitinates fatty acid synthase (FASN) which has recently been identified as an emerging oncology target. […] To further visualize and quantitate the effect of compounds on cell proliferation, a colony forming or clonogenic assay was performed in 6-well plates using HCT116 cells. […] The colonies were visualized on the Typhoon imager (GE) using Cy5 detection, and quantitated with the associated software. […]
. […] Protein levels were quantified using ImageJ.
With `Cc1ccc(S(=O)(=O)Nc2cc(C(F)(F)F)ccc2C(=O)Nc2nc(-c3ccccc3)cs2)cc1` the Potency was 970 nM (active).
